One assay concerns Es-2. Kind of assay: Primary qHTS to identify gynecologic anti-cancer compounds using libraries of approved drugs and bioactive compounds (AID 1345084). Also: nearly all actives have a fitted effect of over 55% in size. Also: potency is read from the fitted curve at half-maximal effect. Particulars: Gynecologic cancer cell panel viability, ATPlite luminescence, 48 h; series mostly up to 57.5 µM. Put shortly: (§1)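 Cell viability after 48 h drug treatment, ATPlite luminescence readout; five doses.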
On the technique in general: Quantitative high-throughput screening tests each substance at several concentrations.

A further assay relates to HeLa. The assay is described as above. Particulars: Gynecologic cancer cell panel viability, ATPlite luminescence, 48 h; series mostly up to 57.5 µM. An outline of the steps:
as §1

For another assay, the system named is Hek293T. The assay is described as above. Particulars: Gynecologic cancer cell panel viability, ATPlite luminescence, 48 h, control line for the selectivity index; series mostly up to 57.5 µM. An outline of the steps:
as §1

A further assay concerns JEG-3. The assay is described as above. Particulars: Gynecologic cancer cell panel viability, ATPlite luminescence, 48 h; series mostly up to 57.5 µM. Put shortly: as §1
(In general: ATP-based viability assays read luminescence as a measure of living cells.)

The next assay has as its system OV90. Described as above. Particulars: Gynecologic cancer cell panel viability, ATPlite luminescence, 48 h; series mostly up to 57.5 µM. An outline of the steps: as §1
For another assay, the system named is PA-1. The assay is described as above. To be noted: Gynecologic cancer cell panel viability, ATPlite luminescence, 48 h; series mostly up to 57.5 µM. Put shortly:
as §1

The subject of another assay is SKOV3. The assay is described as above. Particulars: Gynecologic cancer cell panel viability, ATPlite luminescence, 48 h; series mostly up to 57.5 µM. An outline of the steps:
as §1

In the next assay the test system is Tov-21-G. The description is as above. Particulars: Gynecologic cancer cell panel viability, ATPlite luminescence, 48 h; series mostly up to 57.5 µM. Put shortly: as §1
The test system of the next assay is Tov112D. The assay is described as above. Particulars: Gynecologic cancer cell panel viability, ATPlite luminescence, 48 h; series mostly up to 57.5 µM. An outline of the steps:
as §1

Assay [1] can be described thus: Drug repurposing screens with cells derived from glioblastoma tumor samples (AID 1345199). Also: nearly all actives have a fitted effect of over 40% in size. Also: potency is read from the fitted curve at half-maximal effect. As to activity, negative = cell killing: % is scaled to controls: 0 for no effect and ±100 for the full control effect. To be noted: GBM patient neurospheres viability, ATP luminescence, 48 h. Put shortly: (§2)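 Four patient lines of CD133+ GBM neurospheres were screened at several concentrations; hits were retested in those lines plus three slower-growing GBM lines, using 48-hour treatment and ATP-based viability.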

In the next assay the test system is astro. Described as above. To be noted: viability, ATP luminescence, 48 h; series mostly up to 45.9 µM. Put shortly:
as §2

Assay [2] is described as follows: qHTS assay to identify inhibitors of the type 1 interferon - major histocompatibility complex class I in skeletal muscle: Counter screen cell viability and HiBit confirmation (AID 1347412). Also: % is scaled to controls: 0 for no effect and ±100 for the full control effect; nearly all actives have a fitted effect of over 60% in size. To be noted: iHSKM muscle cells + IFN-b, HiBiT or CellTiter-Glo, 24 h; Potency: HiBiT unless noted; Viability, at 45.9 µM (top of the series). Put shortly: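 Duplicate plates, pinned identically: one read for HiBiT-tagged endogenous HLA-B luminescence, the other for ATP-content viability via CellTiter Glo. Cells were genome-engineered human myoblasts given 4 ng/ml IFN-b; compounds 12-pt, 1:3 from 46 uM final; 24 hr exposure.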

For assay [3], the target named is Nuclear receptor subfamily 1 group I member 2 (Rattus norvegicus) (UniProt Q9R1A7). Kind of assay: qHTS assay for small molecule activators of the rat pregnane X receptor (rPXR) signaling pathway (AID 651751; call rule not given here; also: 0% is about no effect). To be noted: rPXR reporter cells, luciferase (One-Glo), 24 h.
The nature of assay [4]: qHTS assay for small molecule activators of the human pregnane X receptor (PXR) signaling pathway (AID 720659; call rule not given here; also: 0% is about no effect).
Where [5] appears, read: at 45.9 µM (top of the series), tumour line B.
Where [6] appears, read: at 45.9 µM (top of the series), tumour line D.
The mark [7] stands for this setting: at 46.1 µM (top of the series), tumour line C.
Setting [8] is: at 46 µM (top of the series), tumour line A.
Setting [9] is: at 21.2 µM (top of the series), tumour line B.

Values joined by “and” are separate entries in the source; they are usually repeats but may differ in a detail not shown here. Equal entries are not always repeated. A number with no mark means an inactive call. Records with an inconclusive call do not appear. Active and inactive are the calls of the source. Unless noted, calls follow the shape of the dose curve; as a rule, active = well fitted curve in the direction sought with a large enough effect; inconclusive = small, poorly fitted or top-dose-only effect, or another doubt; inactive = no such curve, though single readings can be large; an effect the other way counts as inactive or inconclusive.

Nuclear receptor subfamily 1 group I member 2 (Rattus norvegicus), sequence (Q9R1A7 whole entry, looked up): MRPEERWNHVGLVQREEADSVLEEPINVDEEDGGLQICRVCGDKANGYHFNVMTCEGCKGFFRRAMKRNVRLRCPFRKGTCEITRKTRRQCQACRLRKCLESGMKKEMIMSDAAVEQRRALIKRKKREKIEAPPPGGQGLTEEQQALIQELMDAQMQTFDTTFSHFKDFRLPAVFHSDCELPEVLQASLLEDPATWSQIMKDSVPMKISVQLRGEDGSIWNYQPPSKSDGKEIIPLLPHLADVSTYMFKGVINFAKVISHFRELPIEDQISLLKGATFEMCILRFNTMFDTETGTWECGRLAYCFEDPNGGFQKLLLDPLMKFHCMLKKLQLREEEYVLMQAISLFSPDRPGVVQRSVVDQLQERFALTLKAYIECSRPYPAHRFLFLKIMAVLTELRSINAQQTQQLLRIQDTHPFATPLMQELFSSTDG

For `CC(C)(CO)[C@@H](O)C(=O)NCCCO`, the Potency entry in the assay on Es-2, in the assay on HeLa, in the assay with Hek293T, in the assay on JEG-3, with OV90 and in the assay on PA-1 was “inactive” throughout. In addition, the Potency entry in the assay with SKOV3, in the assay on Tov-21-G, in the assay on Tov112D and with astro was “inactive” each time. Moreover, the activity, negative = cell killing in assay [1] (setting [5]) was -12%; in assay [1] (setting [6]), -24.7%; in assay [1] (setting [7]), -3.06%.
Regarding `C[C@]12C=CC(=O)C=C1[C@@H](F)C[C@@H]1[C@@H]2[C@@H](O)C[C@@]2(C)[C@H]1CC[C@]2(O)C(=O)CO`, the Potency entry with Es-2, in the assay on HeLa, in the assay on Hek293T, in the assay with JEG-3, in the assay with OV90 and with PA-1 was “inactive” in each case. In addition, the Potency result (in the assay on SKOV3; in the assay on Tov-21-G; in the assay on Tov112D; in the assay on astro; in [2]) was “inactive” in each case. In addition, the activity, negative = cell killing in assay [1] (setting [5]) is -7.25% and -6.51%; in assay [1] (setting [6]), -13.8% and -3.47%; in [1] (setting [8]), -18%; in assay [1] (setting [7]), -19.6% and -9.59%.
Regarding `CCN(CCCc1ccccc1)CCCc1ccccc1`, the Potency result in the assay on Es-2, in the assay with HeLa, in the assay with Hek293T, in the assay with JEG-3, in the assay on PA-1 and in the assay with SKOV3 was “inactive” throughout. Also, the Potency result with Tov-21-G, with Tov112D and with astro was “inactive” throughout. The Potency in the assay with OV90 was 28.2 µM (active); in assay [1] (tumour line A) it was 5.01 µM (active). Besides, the activity, negative = cell killing in [1] (at 20 µM (top of the series), tumour line C) is -18.9%; in assay [1] (setting [9]) it was 2.05%.
With `CC(=O)OCC(=O)[C@@]12N=C(C)O[C@@H]1C[C@H]1[C@@H]3CCC4=CC(=O)C=C[C@]4(C)[C@H]3[C@@H](O)C[C@@]12C`, the Potency entry with Es-2, in the assay on HeLa, in the assay with Hek293T, in the assay with JEG-3, in the assay with OV90 and in the assay with PA-1 was “inactive” throughout. Moreover, the Potency entry (with SKOV3; with Tov-21-G; in the assay with Tov112D; with astro; in assay [2]) was “inactive” each time. In addition, the activity, negative = cell killing was -9.58% in [1] (setting [5]), -6.5% in assay [1] (setting [6]), -6.46% in assay [1] (setting [8]) and -22.2% in assay [1] (setting [7]).
Turning to `CC(C)(Oc1ccc(Cl)cc1)C(=O)O`, the Potency entry in the assay on Es-2, in the assay on HeLa, in the assay on Hek293T, with JEG-3, in the assay with OV90 and with PA-1 was “inactive” each time. The Potency entry in the assay with SKOV3, in the assay on Tov-21-G, in the assay with Tov112D and in the assay on astro was “inactive” throughout. In addition, the activity, negative = cell killing in assay [1] (setting [5]) is -11.3%; in [1] (setting [6]) it was 2.87%; in assay [1] (setting [8]), -14.8%; in assay [1] (setting [7]), -3.07%. The max response in [3] was -4.53%. In addition, in assay [4], the call was inactive.
Turning to `N[C@@H](CCC(=O)N[C@@H](CS)C(=O)NCC(=O)O)C(=O)O`, the Potency entry with Es-2, with HeLa, in the assay with Hek293T, in the assay on JEG-3, in the assay on OV90 and in the assay on PA-1 was “inactive” in each case. The Potency result in the assay with SKOV3, with Tov-21-G, with Tov112D and in the assay with astro was “inactive” throughout. For the same molecule, the activity, negative = cell killing in assay [1] (setting [5]) is -10.5%; in assay [1] (setting [6]), -6.47%; in [1] (setting [8]), -29.7%; in assay [1] (setting [7]) it was 10.6%.
For `C[C@@H]1C[C@H]2[C@@H]3CCC4=CC(=O)C=C[C@]4(C)[C@@]3(F)[C@@H](O)C[C@]2(C)[C@H]1C(=O)CO`, the Potency entry in the assay with Es-2, with HeLa, in the assay on Hek293T, in the assay on JEG-3, in the assay with OV90 and in the assay on PA-1 was “inactive” each time. For the same molecule, the Potency result in the assay on SKOV3, in the assay with Tov-21-G, in the assay on Tov112D and in the assay with astro was “inactive” throughout. Besides, the activity, negative = cell killing in [1] (setting [5]) is -17.3%; in [1] (setting [6]), -7.25%; in assay [1] (setting [7]), 1.19%.
With `CCN(CC)C(=O)N1CCN(C)CC1`, the Potency result with Es-2, with HeLa, in the assay with Hek293T, with JEG-3, with OV90 and in the assay with PA-1 was “inactive” in each case. The Potency entry with SKOV3, with Tov-21-G, in the assay on Tov112D and in the assay on astro was “inactive” each time. The activity, negative = cell killing in [1] (setting [9]) is -9.76%; in assay [1] (at 21.2 µM (top of the series), tumour line D) it was -28.5%; in [1] (at 21.3 µM (top of the series), tumour line A), -8.09%.
For the molecule `Cc1c(C(N)=O)cc([N+](=O)[O-])cc1[N+](=O)[O-]`, the Potency result in the assay on Es-2, in the assay with HeLa, in the assay with Hek293T, with JEG-3, with OV90 and with PA-1 was “inactive” in each case. Further, the Potency result in the assay on SKOV3, with Tov-21-G, in the assay with Tov112D and with astro was “inactive” throughout. In addition, the activity, negative = cell killing in [1] (setting [5]) is -3.44%; in assay [1] (setting [6]), -20.3%; in assay [1] (setting [8]), -15.4%; in assay [1] (setting [7]), 1.23%.
As for `CCCCC(=O)O[C@]1(C(=O)CO)CC[C@H]2[C@@H]3CCC4=CC(=O)CC[C@]4(C)[C@H]3[C@@H](O)C[C@@]21C`, the Potency entry in the assay with Es-2, in the assay on HeLa, in the assay on Hek293T, with JEG-3, in the assay with OV90 and in the assay on PA-1 was “inactive” in each case. Further, the Potency entry (with SKOV3; in the assay with Tov-21-G; with Tov112D; in the assay on astro; in [2]) was “inactive” throughout. Moreover, the activity, negative = cell killing in assay [1] (setting [5]) was -13.9%; in assay [1] (setting [6]) it was -13.5%; in assay [1] (setting [8]), -14.6%; in assay [1] (setting [7]), -22.7%.
As to `CC1(C)OC[C@@H](COC(=O)CCc2ccc(OC[C@@H](O)CNCCNC(=O)N3CCOCC3)cc2)O1`, the Potency result with Es-2, in the assay with HeLa, in the assay with Hek293T, in the assay with JEG-3, in the assay with OV90 and with PA-1 was “inactive” throughout. Further, the Potency entry with SKOV3, in the assay on Tov-21-G, in the assay with Tov112D and in the assay with astro was “inactive” each time. Besides, the activity, negative = cell killing was -1.97% and -1.33% in assay [1] (setting [5]); -8.36% and -5.13% in assay [1] (setting [6]); 1.06% and -5.37% in [1] (setting [7]).
With `CCCCCC=CCC=CCCCCCCCC(=O)OCC`, the Potency result in the assay with Es-2, with HeLa, in the assay with Hek293T, in the assay on JEG-3, with OV90 and in the assay on PA-1 was “inactive” each time. Further, the Potency entry in the assay with SKOV3, with Tov-21-G, with Tov112D and in the assay on astro was “inactive” each time. Moreover, the activity, negative = cell killing in assay [1] (setting [5]) was -5.69%; in [1] (setting [6]) it was -29.1%; in assay [1] (setting [7]), -8.48%.
Turning to `COC(=O)CCc1ccc(OCC(O)CNC(C)C)cc1` (stereo not given), the Potency result in the assay with Es-2, in the assay with HeLa, in the assay with Hek293T, in the assay with JEG-3, in the assay with OV90 and in the assay with PA-1 was “inactive” each time. The Potency result in the assay with SKOV3, with Tov-21-G, in the assay on Tov112D and in the assay with astro was “inactive” in each case. The activity, negative = cell killing in [1] (setting [5]) was -6.72%; in [1] (setting [6]) it was -12.4%; in [1] (setting [7]) it was -12.3%.

(Values after PubChem BioAssay (NCATS).)
